LmPK inhibitor = qHTS Assay for Inhibitors of Leishmania Mexicana Pyruvate Kinase (LmPK); AID 1721, 2009; Potency, µM (top dose mostly 57.5 µM), most hits filed as inhibitors; Q27686; purified LmPK, Kinase-Glo ATP luminescence, 1 h; actives 0.37% (n = 290,000)
Target sequence (Q27686 whole entry, looked up): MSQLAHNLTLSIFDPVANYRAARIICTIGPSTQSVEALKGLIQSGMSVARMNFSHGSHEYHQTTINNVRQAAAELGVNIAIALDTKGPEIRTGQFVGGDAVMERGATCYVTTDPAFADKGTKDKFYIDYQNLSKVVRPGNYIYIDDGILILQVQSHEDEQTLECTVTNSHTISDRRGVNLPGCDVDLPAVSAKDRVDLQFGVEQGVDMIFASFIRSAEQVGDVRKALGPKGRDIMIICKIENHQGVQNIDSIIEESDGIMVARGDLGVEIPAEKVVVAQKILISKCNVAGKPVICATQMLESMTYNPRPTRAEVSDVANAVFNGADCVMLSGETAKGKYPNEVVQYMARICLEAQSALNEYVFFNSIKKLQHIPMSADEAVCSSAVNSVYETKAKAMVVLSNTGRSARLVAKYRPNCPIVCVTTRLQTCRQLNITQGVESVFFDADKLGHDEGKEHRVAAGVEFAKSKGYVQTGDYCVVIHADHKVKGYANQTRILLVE
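Kinase-Glo luminescence read after 1 h RT reaction of 0.1 nM LmPK with 0.5 mM PEP and 0.1 mM ADP. Activity scaled between uninhibited and enzyme-free controls.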
NS1 inh = qHTS Assay for Inhibitors of Influenza NS1 Protein Function | Potency, µM (titrated, usually from 46.1 µM) | actives 0.4% (n = 270,000); calls by dose curve; note: actives are rising curves; nearly all actives have a fitted effect of over 50% in size
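A cell-based growth assay was used: compounds that relieve NS1-induced slow growth of budding yeast raise OD600. Assay medium was yeast nitrogen base with ammonium sulphate and -URA supplement, pH 6.0, with 2% galactose.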
RE007 growth inh = qHTS Assay for Inhibitors of the HIV-1 protein Vpr | S. pombe RE007 Vpr strain, BacTiter-Glo ATP luminescence, 24 h | Potency, µM (top dose mostly 92.2 µM), hits mostly inhibitors | actives 0.21% (n = 360,000) | AID 651644, 2012; active = well fitted falling curve with a large enough effect; inconclusive = small, poorly fitted or top-dose-only effect; inactive = no such curve, though single readings can be large or run the other way; note: nearly all actives have a fitted effect of over 50% in size
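Fission yeast RE007 carrying one integrated HIV-1 vpr copy, seeded at OD 0.01 in PMG+AL medium with 23 nL pinned compound. Grown 24 h at 30 degrees; viability read by BacTiter-Glo luminescence after 5 min.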
TbPYK inhibitor = qHTS of Trypanosoma Brucei Inhibitors; TbPYK enzyme, Kinase-Glo Plus ATP luminescence, 45 min; Potency, µM (doses to about 76.8 µM), actives largely listed as inhibitors; actives 0.12% (n = 410,000); note: nearly all actives have a fitted effect of over 50% in size
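Enzyme and substrate buffer are dispensed first and compound is pin-transferred. ADP at 130 uM final then starts the reaction, which runs 45 min at room temperature. Detection reagent is added for 10 min before luminescence is imaged.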
LmPK confirm = Confirmation Assay for Inhibitors of Leishmania Mexicana Pyruvate Kinase (LmPK); shares compounds with LmPK inhibitor; purified LmPK, Kinase-Glo ATP luminescence, 1 h; actives 40% (n = 150); Potency, µM (series often up to 57.5 µM), most hits filed as inhibitors; AID 2559, 2010;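 active = compounds giving a full or partial concentration-response curve, as inhibitors or activators; inconclusive = weak, top-dose-only or unclear curve responses; inactive = no response at any tested dose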
Flu NS1 inh = Assay for Inhibitors of Influenza NS1 Protein Function: Hit Validation; shares compounds with NS1 inh; influenza NS1 function cell assay, 15-point titration; activity change, negative = inhibition, % at 32.9 µM; 1,400 tested, under 10 active; AID 492980, 2010; calls by dose curve
Each line names hits and unclear results; the compound was inactive in the other large screens (follow-up assays come after a bar, where shown). Only some compounds are listed: those with a hit (about 0.77% of all), similar ones and a draw of the others. Unless noted, calls come from the whole dose curve; as a rule, active = well fitted curve in the direction sought with a large enough effect; inconclusive = small, poorly fitted or top-dose-only effect, or another doubt; inactive = no such curve, though single readings can be large; an effect the other way counts as inactive or inconclusive.

CN1CCN(S(=O)(=O)c2ccc(-c3ccccc3)cc2)CC1	none
c1ccc2nc(-c3nc4ccccc4[nH]3)ccc2c1	LmPK inhibitor 4.5µM, RE007 growth inh inconclusive, TbPYK inhibitor inconclusive | LmPK confirm 9.2µM
CC(C)(C)N1C(=O)c2ccc(C(=O)Nc3ccc(-c4nc5ccccc5[nH]4)cc3)cc2C1=O	NS1 inh inconclusive | Flu NS1 inh inactive
COc1cccc(-c2nc3ccccc3s2)c1	LmPK inhibitor 10µM, RE007 growth inh inconclusive | LmPK confirm inconclusive
Cc1ccnc(N2C(=O)c3ccccc3C2=O)c1	none | LmPK confirm inactive
CCC(=O)Nc1ccc(Cl)c(NC(=S)NC(=O)c2cc3ccccc3o2)c1	NS1 inh inconclusive | Flu NS1 inh inactive
CCOC(=O)C(C(C)=O)c1c(Br)c(O)c(O)c2c(C(=O)c3ccc(C)cc3)coc12 (stereo unspecified)	LmPK inhibitor 5.6µM | LmPK confirm inactive
Cc1nc([N+](=O)[O-])cn1-c1ccc([N+](=O)[O-])cc1	none (no result: LmPK inhibitor, NS1 inh, RE007 growth inh)
CN1CCc2cccc3c2C1Cc1ccc(O)c(O)c1-3 (stereo unspecified)	LmPK inhibitor 3.2µM, NS1 inh inconclusive | LmPK confirm inactive
O=C(NCCc1nc2ccccc2n1Cc1ccc(Cl)cc1Cl)c1ccco1	none (no result: LmPK inhibitor, NS1 inh, RE007 growth inh)
CCOc1ccc(-c2c(C(=O)N/N=C(\C)c3cccnc3)nnn2-c2nonc2N)cc1	NS1 inh inconclusive
COCCn1c(C)cc(O)c(C(c2ccccc2OC)N2CCCCC2)c1=O (stereo unspecified)	none (no result: LmPK inhibitor, NS1 inh, RE007 growth inh)
Cc1cc2cc(CNC(=O)c3cccs3)ccc2n1C	NS1 inh inconclusive | Flu NS1 inh inactive
CCCCN1C(=O)c2[nH]nc(-c3ccccc3O)c2C1c1ccc(C(C)(C)C)cc1 (stereo unspecified)	none (no result: LmPK inhibitor, NS1 inh, RE007 growth inh)
O=C(COC(=O)CCC(=O)c1ccc(F)cc1)Nc1ccc(F)cc1F	LmPK inhibitor 2.2µM (no result: NS1 inh) | LmPK confirm inactive
Nc1ncnc2c1ncn2[C@@H]1O[C@H](COP(=O)(O)O)[C@@H](O)[C@H]1O	LmPK inhibitor 10µM, RE007 growth inh inconclusive, TbPYK inhibitor inconclusive | LmPK confirm 6.5µM
COc1ccc(-c2cc3nc(C)cc(N)n3n2)cc1	LmPK inhibitor 3.5µM, RE007 growth inh 16µM, TbPYK inhibitor 22µM | LmPK confirm 5.8µM
Cc1cc(C)c(S(=O)(=O)n2ccc(-c3ccc(OCCN(C)c4ccccn4)cc3)n2)c(C)c1	none | LmPK confirm inactive
Cc1c(NC(=O)C(C)OC(=O)c2cc(-c3cccc4ccccc34)nc3ccccc23)c(=O)n(-c2ccccc2)n1C (stereo unspecified)	NS1 inh 11.2µM (no result: RE007 growth inh) | Flu NS1 inh inactive
Cn1cc(CN(Cc2ccccc2)C[C@@H]2CCC(=O)N2)c(-c2ccccc2F)n1	none | LmPK confirm inactive
CC(C)(C)N1C(=O)c2ccc(C(=O)Nc3ccc(C(=O)O)cc3)cc2C1=O	none
Cc1cccc(N2CCn3c2nc2c3c(=O)n(CCCc3ccccc3)c(=O)n2C)c1	none (no result: LmPK inhibitor, NS1 inh, RE007 growth inh)
Cc1[nH][nH]c(=O)c1C(c1c(C)[nH][nH]c1=O)c1cn(C)c2ccccc12	none
Cc1ccc(C(=O)N2c3ccccc3CC2C)o1 (stereo unspecified)	LmPK inhibitor 6.3µM, RE007 growth inh inconclusive | LmPK confirm inconclusive
O=c1c2ccccc2cnn1-c1nc2ccccc2[nH]1	LmPK inhibitor 2.2µM, RE007 growth inh inconclusive, TbPYK inhibitor 13µM (no result: NS1 inh) | LmPK confirm 3.3µM
Cc1csc(-c2nc3ccccc3n2C(C(=O)NC(C)(C)C)c2cc3ccccc3o2)c1 (stereo unspecified)	none (no result: LmPK inhibitor, NS1 inh, TbPYK inhibitor)
COc1cc2nc(SCC(=O)NCCc3ccccc3)n(Cc3ccco3)c(=O)c2cc1OC	NS1 inh 2.5µM (no result: TbPYK inhibitor) | Flu NS1 inh inactive
Cn1c(-c2ccc(Br)cc2)cnc1NCc1cccnc1	none | LmPK confirm inactive
Cc1cccc(C)c1NC(=O)CCS(=O)(=O)c1cccc2nonc12	NS1 inh inconclusive | Flu NS1 inh inactive
CO[C@@H]1[C@H](N(C)C(=O)c2ccccc2)C[C@H]2O[C@]1(C)n1c3ccccc3c3c4c(c5c6ccccc6n2c5c31)C(=O)NC4	none (no result: LmPK inhibitor, NS1 inh, RE007 growth inh)
NC(=O)c1ccnc2c(O)cccc12	none (no result: LmPK inhibitor, NS1 inh, RE007 growth inh)
Cc1ccccc1-c1nc2ccccc2[nH]1	none
CC(=O)N1N=C(c2cccc([N+](=O)[O-])c2)OC1c1ccc(Br)cc1 (stereo unspecified)	none
Cc1cc(NC(=O)c2cccc(S(=O)(=O)N(C)C)c2)n(-c2ccccn2)n1	NS1 inh 12.6µM | Flu NS1 inh inactive
COc1cc2c(cc1OC)-c1c(OC)c(OC)cc3c1C(C2)N(C)CC3 (stereo unspecified)	none
c1ccc(C2=NNC(=NC3CC3)SC2)cc1	LmPK inhibitor 4.5µM, RE007 growth inh inconclusive, TbPYK inhibitor inconclusive | LmPK confirm 15µM
CCc1cccc(C)c1NC(=S)NCc1ccc2c(c1)cc(C)n2C	NS1 inh 14µM | Flu NS1 inh inactive
Cc1cc(C)c2cc(C#N)c(NCCOC(=O)c3ccccc3C)nc2c1	none | LmPK confirm inactive
COc1ccc(/C=N/NC(=O)C(=O)/C=C2\NC3(CCCC3)Cc3ccccc32)cc1	none
Cc1occc1C(=O)O/N=C(\N)c1ccccc1	LmPK inhibitor 3.5µM, RE007 growth inh inconclusive, TbPYK inhibitor inconclusive | LmPK confirm 10µM
Cn1c(=O)oc2cc(S(=O)(=O)N3CCC(C(=O)N4CCN(c5ccccc5F)CC4)CC3)ccc21	none (no result: LmPK inhibitor, NS1 inh, RE007 growth inh)
CCn1c(-c2ccccc2Cl)nn(CC(=O)Nc2ccc(OC)cc2)c1=S	none | LmPK confirm inactive
CC(C)C(NC(=O)c1ccc2c(c1)OCO2)C(=O)N/N=C\c1ccco1 (stereo unspecified)	none | LmPK confirm inactive
CCN(c1ccc(OC)cc1)S(=O)(=O)c1ccc2[nH]c3c(c2c1)CCCCC3	none (no result: LmPK inhibitor, NS1 inh, RE007 growth inh)
Nc1nonc1C(=O)NCCN=Cc1ccccc1O	none
Nc1ncnc2c1ncn2C1OC(COP(=O)(O)O)C(O)C1O (stereo unspecified)	LmPK inhibitor 16µM, RE007 growth inh inconclusive | LmPK confirm 5.8µM
Cc1ccccc1-n1nc(C(=O)O)c(C)c(C#N)c1=O	NS1 inh 2.8µM | Flu NS1 inh inactive
CC(=O)c1cc(C#N)c(Oc2ccc(F)cc2)nc1C	none | LmPK confirm inactive
Cc1cccc(NC(=O)c2sc3nc4c(cc3c2N)CCCCCC4)c1C	none (no result: LmPK inhibitor, NS1 inh, RE007 growth inh)
